Consider ten molecules from PubChem BioAssay (NCI).

About 83,000 compounds went through this panel and 20% of them were active in at least one assay; those are over-represented in the sample as a whole.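 The endpoint reported here, percent growth, reads 100 for growth as untreated, 0 for no net growth and -100 for all cells dead.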 Calls of active or inactive are those of the source. How the source made its calls: active means growth percent below 10; inactive means the rest.

Test systems include DU-145 prostate; K-562 leukemia; MALME-3M melanoma; MDA-MB-231 breast; SF-268 CNS; SF-295 CNS; SF-539 CNS; UACC-257 melanoma; M14 melanoma; RXF 393 renal.
Experiment in all cases: NCI-60 one-dose screen, 48 h (100 = growth as untreated, 0 = no growth, -100 = all killed)
Common to all, as to conditions: 10 µM unless noted

Turning to `CC(=O)Nc1ccc(CC#N)cc1Br`, the growth with DU-145 prostate was 107% (inactive); with K-562 leukemia it was 111% (inactive); in the experiment on MALME-3M melanoma it was 101% (inactive); in the experiment on MDA-MB-231 breast, 112% (inactive); with SF-268 CNS, 106% (inactive); in the experiment with SF-295 CNS, 105% (inactive). In addition, the growth in the experiment with SF-539 CNS was 103% (inactive); in the experiment with UACC-257 melanoma, 103% (inactive); in the experiment with M14 melanoma it was 105% (inactive).

As to `NC(CSC(c1ccccc1)(c1ccccc1)c1ccccc1)C(=O)NCC(=O)O` (stereo unspecified), the growth in the experiment with DU-145 prostate is 111% (inactive); in the experiment on K-562 leukemia it was 54.2% (inactive); with MALME-3M melanoma it was 52.9% (inactive); with MDA-MB-231 breast, 61.2% (inactive); in the experiment with RXF 393 renal, 22.6% (inactive); in the experiment with SF-268 CNS it was 67.3% (inactive). Also, the growth with SF-539 CNS was 21.3% (inactive); with UACC-257 melanoma, 54.9% (inactive); in the experiment with M14 melanoma, 44.6% (inactive).

For the molecule `O=C1C=C(OCC=C(C(F)(F)F)C(F)(F)F)c2ccccc2C1=O`, the growth in the experiment on DU-145 prostate is -15% (active); in the experiment with K-562 leukemia, -15.5% (active); in the experiment with MALME-3M melanoma, -34.8% (active); with MDA-MB-231 breast it was 7.59% (active); with RXF 393 renal, -82.5% (active); in the experiment on SF-268 CNS it was 0.611% (active). The values for the growth with UACC-257 melanoma and in the experiment on M14 melanoma were 45.8% (inactive) and 26% (inactive), respectively.

For the molecule `CC(=O)C(CO)C(=O)Nc1ccccc1` (stereo unspecified), the growth was 112% (inactive) in the experiment with DU-145 prostate; 102% (inactive) in the experiment on K-562 leukemia; 109% (inactive) in the experiment with MALME-3M melanoma; 102% (inactive) with MDA-MB-231 breast; 107% (inactive) in the experiment on SF-268 CNS; 107% (inactive) in the experiment on SF-295 CNS. Also, the growth is 95.4% (inactive) in the experiment on SF-539 CNS, 85.7% (inactive) with UACC-257 melanoma and 99.5% (inactive) in the experiment with M14 melanoma.

In the case of `CC(Br)c1nc2ccccc2cc1C(N)=O` (stereo unspecified), the growth was 102% (inactive) in the experiment on DU-145 prostate; 90.9% (inactive) with K-562 leukemia; 101% (inactive) in the experiment on MALME-3M melanoma; 118% (inactive) in the experiment with MDA-MB-231 breast; 109% (inactive) with RXF 393 renal; 104% (inactive) in the experiment on SF-268 CNS. For the same molecule, the growth is 103% (inactive) with SF-539 CNS, 119% (inactive) with UACC-257 melanoma and 109% (inactive) in the experiment with M14 melanoma.

For `COc1cc2cc3cc4cc(OC)c(OC)cc4c(C)[n+]3cc2cc1OC` (tested in a mixture with another compound), the growth is 79.3% (inactive) in the experiment on DU-145 prostate; 58.1% (inactive) in the experiment with K-562 leukemia; 86.2% (inactive) in the experiment on MALME-3M melanoma; 94.5% (inactive) in the experiment with MDA-MB-231 breast; 39.4% (inactive) with SF-268 CNS; 70.7% (inactive) in the experiment on SF-295 CNS. The values for the growth with SF-539 CNS, in the experiment on UACC-257 melanoma and with M14 melanoma were 85% (inactive), 51.1% (inactive) and 78.4% (inactive), respectively.

On to `N=C(N)N=Nc1ccc(NN=C(N)N)c2ccccc12`, for which the growth is 113% (inactive) with DU-145 prostate; 103% (inactive) in the experiment on K-562 leukemia; 146% (inactive) in the experiment on MALME-3M melanoma; 101% (inactive) with MDA-MB-231 breast; 142% (inactive) in the experiment with RXF 393 renal; 106% (inactive) in the experiment on SF-295 CNS. Also, the growth in the experiment with UACC-257 melanoma was 105% (inactive).

Regarding `COc1ccccc1Cn1cc2c(c1)-c1oncc1CC2`, the growth with DU-145 prostate is 22.5% (inactive); in the experiment on K-562 leukemia, 15.9% (inactive); with MDA-MB-231 breast it was 16.5% (inactive); in the experiment on RXF 393 renal it was 4.54% (active); in the experiment on SF-268 CNS it was 35.2% (inactive); in the experiment with SF-295 CNS, -28.8% (active). The growth in the experiment with SF-539 CNS was -13.8% (active); in the experiment with UACC-257 melanoma it was 66.7% (inactive); in the experiment with M14 melanoma it was 14.4% (inactive).

`COc1cc(CNC(=O)CCCC/C=C/C(C)C)ccc1OCc1nnc(Nc2ccccc2F)o1`: the growth was 88.7% (inactive) in the experiment with DU-145 prostate; 60.4% (inactive) in the experiment with K-562 leukemia; 63.9% (inactive) with MDA-MB-231 breast; 68.8% (inactive) in the experiment on RXF 393 renal; 45.5% (inactive) with SF-268 CNS; 48% (inactive) with SF-295 CNS. In addition, the growth is 48.2% (inactive) in the experiment with SF-539 CNS, 98.2% (inactive) in the experiment on UACC-257 melanoma and 99.7% (inactive) in the experiment with M14 melanoma.

Turning to `COc1ccc(C2=C/C(=C\c3ccc(Cl)cc3)C(=O)NN2C(=S)NN)cc1`, the growth in the experiment on DU-145 prostate was 108% (inactive); in the experiment with K-562 leukemia, 93.9% (inactive); with MDA-MB-231 breast, 96.1% (inactive); with RXF 393 renal, 105% (inactive); in the experiment with SF-268 CNS it was 95.8% (inactive); in the experiment with SF-295 CNS it was 96.3% (inactive). Besides, the growth in the experiment on SF-539 CNS was 111% (inactive); in the experiment with UACC-257 melanoma it was 104% (inactive).
